The values that follow come from PubChem BioAssay.

The other results are listed elsewhere or left out. Calls of active or inactive are those of the source.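 The calls were made as follows: active = activation above a set limit carried over from the earlier primary STAT1 screen (cut at about 140% in these data); inactive = the rest.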

The experiment in a line: potentiators of IFN-gamma STAT1 reporter activity – cell-based, HTS, luciferase reporter, confirmation (AID 1262).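 Also: simple ratio to median IFN-gamma plus DMSO wells so 0% means no light.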 The settings on record: NIH 3T3 STAT1-luciferase reporter, IFN-gamma potentiation, luminescence; at 5.7 µM; stronger effect = higher value; 100% = IFN-gamma EC80 alone, no compound.
Regarding `COc1ccc2nc(SCc3ccccc3)nc(C)c2c1`, the activation (% of control) is 231% (active). The figure for `COc1ccc(CS(=O)/C(Cl)=C(/Cl)C(=O)Nc2ccc(OC)nc2)cc1` (stereo not given) is 335% (active). The figure for `CN1C(=O)/C(=C/C=C2\SCCN2C)OC1=S` is 175% (active); for `O=C(Nc1ccc2c(c1)CCC2)c1ccc(Br)s1` it is 236% (active); for `CCn1c(/C=C/c2ccc([N+](=O)[O-])o2)nc2ccccc2c1=O` it is 125% (inactive). The figure for `Cc1ccc(NC(=O)c2csc3c2CCCC3)cc1` is 202% (active). Consider `COc1ccc(C2Nc3ccccc3C(=O)N2c2ccc(Cl)cc2)cc1Cn1cc([N+](=O)[O-])cn1` (stereo not given), for which the activation (% of control) is 151% (active).

In the case of `COc1ccc(-c2csc(-c3cccs3)n2)cc1OC`, the activation (% of control) was 179% (active).

In the case of `Cc1ccccc1Nc1nc(N)nc(CSc2ccccc2)n1`, the activation (% of control) was 220% (active). For the compound `COc1ccc(NC(=O)/C(Cl)=C(/Cl)S(=O)Cc2ccc(C)cc2)cn1` (stereo not given), the activation (% of control) was 324% (active). With `Cc1ccc(NC(=O)Nc2ccccc2)c(Br)c1`, the activation (% of control) is 171% (active). In the case of `COc1ccc(-c2csc(Cc3nc(O)cs3)n2)cc1`, the activation (% of control) was 265% (active).

In the case of `c1ccc(Nc2nc(-c3ccncc3)cs2)nc1`, the activation (% of control) was 243% (active). `CCOC(=O)/C(C#N)=C/c1ccc(N2CCCCC2)cc1`: the activation (% of control) was 155% (active). On to `Cc1cc2nc(SCCN3CCOCC3)[nH]c2cc1C`, for which the activation (% of control) is 157% (active). For the compound `CCOc1ccc2nc(C(=O)N3CCCC(C)C3)sc2c1` (stereo not given), the activation (% of control) was 217% (active). On to `Cc1cccc(NC(=O)Nc2ccc3c(c2)OCO3)n1`, for which the activation (% of control) is 192% (active). The figure for `COc1ccc(-n2nnnc2-c2nc3ccccc3s2)cc1` is 214% (active); for `Cc1cc(C)c2nc(NC(=O)C3CCCO3)sc2c1` (stereo not given) it is 209% (active). With `COc1ccccc1-c1cc(C(=O)N2CCCCC2)no1`, the activation (% of control) is 204% (active).
